Measured values taken from paper PMC7862700, “An all-to-all approach to the identification of sequence-specific readers for epigenetic DNA modifications on cytosine”.

Tests used:
Assay in all cases: DAPPL (digital affinity profiling via proximity ligation, sequencing); 10 mM Tris-HCl pH 7.5, 50 mM NaCl, 1 mM DTT, 4% glycerol, room temperature, 30 min; GST-TFs on glutathione beads, 16-mer random dsDNA library, 0.1% formaldehyde crosslink after washing; high values mean tight binding
Conditions in all cases: protein: recombinant; tags: N-terminal GST; dsDNA, one strand shown
[1] = target: T1, FLI1 (Homo sapiens, UniProt Q01543 1-452)
T1 sequence: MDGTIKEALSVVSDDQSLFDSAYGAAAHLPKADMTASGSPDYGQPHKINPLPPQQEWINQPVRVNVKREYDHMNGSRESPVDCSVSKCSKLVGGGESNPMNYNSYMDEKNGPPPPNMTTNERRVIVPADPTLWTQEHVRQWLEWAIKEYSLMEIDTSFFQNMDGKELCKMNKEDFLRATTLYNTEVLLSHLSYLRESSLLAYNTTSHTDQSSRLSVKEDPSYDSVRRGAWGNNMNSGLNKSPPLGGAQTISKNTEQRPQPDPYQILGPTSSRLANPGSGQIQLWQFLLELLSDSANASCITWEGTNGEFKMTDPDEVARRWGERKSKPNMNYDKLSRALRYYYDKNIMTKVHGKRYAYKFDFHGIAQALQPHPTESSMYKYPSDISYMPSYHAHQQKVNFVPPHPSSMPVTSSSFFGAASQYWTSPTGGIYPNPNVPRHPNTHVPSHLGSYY
Summary of the method: (§1)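 Human transcription factors fused to GST were expressed in yeast, captured on glutathione beads, given DNA barcodes and pooled with a GST-only negative control. Pools were incubated with 200 nmole of a 16-mer random double-stranded DNA library in Tris/NaCl/DTT/glycerol buffer at room temperature for 30 min. They were then washed, crosslinked with 0.1% formaldehyde, proximity-ligated (BsaI/T4 ligase, 1 h, 37 °C), PCR-amplified and sequenced on an Illumina NextSeq500. Binding signal is each 6-mer's read frequency for a factor divided by its frequency for the GST control.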

[2] = target: T2, ELK1 (Homo sapiens, UniProt P19419 1-428)
T2 sequence: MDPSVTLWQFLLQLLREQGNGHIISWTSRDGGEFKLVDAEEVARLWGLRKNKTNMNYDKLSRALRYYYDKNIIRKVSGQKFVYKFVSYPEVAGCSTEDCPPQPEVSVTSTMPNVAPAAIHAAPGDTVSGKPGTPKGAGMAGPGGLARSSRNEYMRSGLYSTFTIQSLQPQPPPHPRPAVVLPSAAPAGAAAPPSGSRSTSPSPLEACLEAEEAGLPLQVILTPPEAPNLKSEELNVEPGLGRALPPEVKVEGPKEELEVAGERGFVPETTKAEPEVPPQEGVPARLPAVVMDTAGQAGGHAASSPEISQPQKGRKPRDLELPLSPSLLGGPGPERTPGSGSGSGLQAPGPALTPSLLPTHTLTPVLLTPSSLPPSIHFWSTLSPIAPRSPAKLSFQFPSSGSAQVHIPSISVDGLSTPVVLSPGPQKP
Summary of the method: as §1

[3] = target: T3, GABPA (Homo sapiens, UniProt Q06546 1-454)
T3 sequence: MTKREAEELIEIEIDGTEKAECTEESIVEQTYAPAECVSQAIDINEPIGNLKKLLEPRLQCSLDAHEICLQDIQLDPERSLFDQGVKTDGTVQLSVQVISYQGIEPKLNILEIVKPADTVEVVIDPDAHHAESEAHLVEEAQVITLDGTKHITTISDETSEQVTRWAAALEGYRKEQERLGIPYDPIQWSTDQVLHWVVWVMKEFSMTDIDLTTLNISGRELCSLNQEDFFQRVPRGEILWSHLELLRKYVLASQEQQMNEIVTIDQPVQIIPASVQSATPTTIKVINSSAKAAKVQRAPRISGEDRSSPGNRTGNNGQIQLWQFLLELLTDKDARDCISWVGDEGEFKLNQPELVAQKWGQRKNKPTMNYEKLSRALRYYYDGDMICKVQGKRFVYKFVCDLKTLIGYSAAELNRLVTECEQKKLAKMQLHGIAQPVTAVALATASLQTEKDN
Summary of the method: as §1

[4] = target: T4, ERG (Homo sapiens, UniProt P11308 1-479)
T4 sequence: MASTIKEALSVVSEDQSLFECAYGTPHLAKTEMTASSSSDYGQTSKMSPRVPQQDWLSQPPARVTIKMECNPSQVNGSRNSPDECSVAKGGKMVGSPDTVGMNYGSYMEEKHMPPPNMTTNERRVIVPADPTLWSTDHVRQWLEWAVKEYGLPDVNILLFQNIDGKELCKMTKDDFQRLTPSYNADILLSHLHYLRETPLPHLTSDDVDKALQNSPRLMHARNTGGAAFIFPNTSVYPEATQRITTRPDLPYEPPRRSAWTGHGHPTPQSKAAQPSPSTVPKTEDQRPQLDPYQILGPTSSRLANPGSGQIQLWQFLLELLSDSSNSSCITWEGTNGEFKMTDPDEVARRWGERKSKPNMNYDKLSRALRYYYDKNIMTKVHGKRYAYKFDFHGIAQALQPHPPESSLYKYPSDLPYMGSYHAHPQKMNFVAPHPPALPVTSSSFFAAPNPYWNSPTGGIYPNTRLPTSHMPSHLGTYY
Summary of the method: as §1

[5] = target: ELF1 (Homo sapiens, UniProt P32519 1-619)
Summary of the method: as §1

[6] = target: T5, EHF (Homo sapiens, UniProt Q9NZC4 1-300)
T5 sequence: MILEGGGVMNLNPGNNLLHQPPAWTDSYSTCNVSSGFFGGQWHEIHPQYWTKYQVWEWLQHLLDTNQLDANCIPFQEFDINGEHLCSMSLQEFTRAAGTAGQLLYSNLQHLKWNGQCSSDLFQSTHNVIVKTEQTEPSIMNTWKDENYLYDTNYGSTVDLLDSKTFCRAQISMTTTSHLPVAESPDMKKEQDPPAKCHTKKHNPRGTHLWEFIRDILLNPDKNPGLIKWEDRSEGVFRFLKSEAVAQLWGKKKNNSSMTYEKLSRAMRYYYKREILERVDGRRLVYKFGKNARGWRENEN
Summary of the method: as §1

[7] = target: SPIB (Homo sapiens, UniProt Q01892 1-262)
Summary of the method: as §1

[8] = target: T6, SPIC (Homo sapiens, UniProt Q8N5J4 1-248)
T6 sequence: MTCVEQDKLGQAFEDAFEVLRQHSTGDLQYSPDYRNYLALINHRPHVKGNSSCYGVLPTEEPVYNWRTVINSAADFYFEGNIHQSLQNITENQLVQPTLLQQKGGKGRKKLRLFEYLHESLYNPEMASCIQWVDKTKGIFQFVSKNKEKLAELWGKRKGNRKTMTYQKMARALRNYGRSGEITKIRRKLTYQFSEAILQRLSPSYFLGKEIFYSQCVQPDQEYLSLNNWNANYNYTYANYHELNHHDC
Summary of the method: as §1

[9] = target: ELF4 (Homo sapiens, UniProt Q99607 1-663)
Summary of the method: as §1

[10] = target: T7, ELK4 (Homo sapiens, UniProt P28324-2 1-405)
T7 sequence: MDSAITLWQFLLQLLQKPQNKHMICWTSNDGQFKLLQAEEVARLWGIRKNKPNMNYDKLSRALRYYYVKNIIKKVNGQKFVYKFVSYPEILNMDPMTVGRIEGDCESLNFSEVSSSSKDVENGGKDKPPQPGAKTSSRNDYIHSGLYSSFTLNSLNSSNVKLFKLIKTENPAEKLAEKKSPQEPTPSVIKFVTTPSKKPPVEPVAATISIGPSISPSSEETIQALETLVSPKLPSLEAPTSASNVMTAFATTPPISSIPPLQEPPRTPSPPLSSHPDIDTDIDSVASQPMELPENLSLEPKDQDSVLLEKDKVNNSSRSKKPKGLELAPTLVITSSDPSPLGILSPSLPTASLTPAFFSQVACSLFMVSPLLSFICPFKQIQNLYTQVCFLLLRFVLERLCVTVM
Summary of the method: as §1

[11] = target: T8, ETV2 (Homo sapiens, UniProt O00321 1-342)
T8 sequence: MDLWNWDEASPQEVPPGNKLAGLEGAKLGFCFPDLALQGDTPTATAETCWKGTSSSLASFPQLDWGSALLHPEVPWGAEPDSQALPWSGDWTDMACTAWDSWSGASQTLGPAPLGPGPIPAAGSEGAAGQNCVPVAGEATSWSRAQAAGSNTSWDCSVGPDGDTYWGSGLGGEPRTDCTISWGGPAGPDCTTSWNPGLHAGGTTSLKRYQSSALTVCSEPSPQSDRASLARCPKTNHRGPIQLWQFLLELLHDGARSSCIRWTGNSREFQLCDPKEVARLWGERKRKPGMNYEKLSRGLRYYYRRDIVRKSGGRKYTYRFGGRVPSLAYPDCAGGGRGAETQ
Summary of the method: as §1

[12] = target: ETV1 (Homo sapiens, UniProt P50549 1-477)
Summary of the method: as §1

[13] = target: T9, ERF (Homo sapiens, UniProt P50548 1-548)
T9 sequence: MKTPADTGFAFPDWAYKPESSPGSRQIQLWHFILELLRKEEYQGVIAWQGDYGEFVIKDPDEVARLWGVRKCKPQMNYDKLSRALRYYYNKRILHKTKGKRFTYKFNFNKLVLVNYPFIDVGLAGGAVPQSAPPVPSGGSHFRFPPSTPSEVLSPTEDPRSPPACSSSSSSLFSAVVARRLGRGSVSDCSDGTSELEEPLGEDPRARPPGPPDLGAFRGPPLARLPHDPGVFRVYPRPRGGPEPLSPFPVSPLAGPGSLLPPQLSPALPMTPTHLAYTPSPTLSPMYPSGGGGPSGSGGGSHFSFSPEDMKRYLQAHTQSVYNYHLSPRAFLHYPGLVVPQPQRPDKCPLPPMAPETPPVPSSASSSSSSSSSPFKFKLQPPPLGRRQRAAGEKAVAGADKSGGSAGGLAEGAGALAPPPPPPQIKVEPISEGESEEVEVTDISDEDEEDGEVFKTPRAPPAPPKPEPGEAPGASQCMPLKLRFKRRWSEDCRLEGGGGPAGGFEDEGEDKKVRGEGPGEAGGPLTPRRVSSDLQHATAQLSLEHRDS
Summary of the method: as §1

[14] = target: T10, ETV3L (Homo sapiens, UniProt Q6ZN32 1-361)
T10 sequence: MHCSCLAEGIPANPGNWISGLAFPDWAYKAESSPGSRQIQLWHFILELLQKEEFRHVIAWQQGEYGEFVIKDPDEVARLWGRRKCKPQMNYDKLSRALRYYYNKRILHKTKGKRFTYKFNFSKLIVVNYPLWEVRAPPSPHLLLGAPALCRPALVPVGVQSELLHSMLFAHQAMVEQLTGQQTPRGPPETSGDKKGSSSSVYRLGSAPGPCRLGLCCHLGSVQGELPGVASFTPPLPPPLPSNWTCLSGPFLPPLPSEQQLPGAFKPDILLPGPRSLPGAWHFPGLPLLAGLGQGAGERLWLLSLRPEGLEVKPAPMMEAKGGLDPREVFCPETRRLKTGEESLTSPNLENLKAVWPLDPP
Summary of the method: as §1

[15] = target: T11, ETS2 (Homo sapiens, UniProt P15036 1-469)
T11 sequence: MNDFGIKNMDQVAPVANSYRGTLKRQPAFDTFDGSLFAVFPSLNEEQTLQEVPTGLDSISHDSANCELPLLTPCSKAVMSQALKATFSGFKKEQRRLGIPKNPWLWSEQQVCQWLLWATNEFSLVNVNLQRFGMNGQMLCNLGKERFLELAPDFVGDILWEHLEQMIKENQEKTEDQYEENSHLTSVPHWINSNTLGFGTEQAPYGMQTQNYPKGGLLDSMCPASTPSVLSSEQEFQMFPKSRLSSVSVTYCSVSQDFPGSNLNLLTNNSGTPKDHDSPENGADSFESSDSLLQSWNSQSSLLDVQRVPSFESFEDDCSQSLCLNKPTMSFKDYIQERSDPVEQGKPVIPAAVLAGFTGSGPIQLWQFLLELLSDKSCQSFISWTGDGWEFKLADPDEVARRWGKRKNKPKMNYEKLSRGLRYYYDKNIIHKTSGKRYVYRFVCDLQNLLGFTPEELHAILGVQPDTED
Summary of the method: as §1

[16] = target: T12, ETV7 (Homo sapiens, UniProt Q9Y603 1-341)
T12 sequence: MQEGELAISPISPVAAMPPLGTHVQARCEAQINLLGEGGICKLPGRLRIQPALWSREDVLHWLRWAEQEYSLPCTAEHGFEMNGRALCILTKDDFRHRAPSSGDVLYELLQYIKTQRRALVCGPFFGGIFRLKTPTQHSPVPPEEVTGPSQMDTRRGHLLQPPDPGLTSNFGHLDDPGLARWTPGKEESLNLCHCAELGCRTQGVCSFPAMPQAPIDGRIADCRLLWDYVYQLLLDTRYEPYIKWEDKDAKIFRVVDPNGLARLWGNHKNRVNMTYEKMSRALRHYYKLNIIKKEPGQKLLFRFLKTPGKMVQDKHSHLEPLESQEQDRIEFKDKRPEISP
Summary of the method: as §1

[17] = target: ETV6 (Homo sapiens, UniProt P41212 1-452)
Summary of the method: as §1

ELF1, sequence (P32519 whole entry): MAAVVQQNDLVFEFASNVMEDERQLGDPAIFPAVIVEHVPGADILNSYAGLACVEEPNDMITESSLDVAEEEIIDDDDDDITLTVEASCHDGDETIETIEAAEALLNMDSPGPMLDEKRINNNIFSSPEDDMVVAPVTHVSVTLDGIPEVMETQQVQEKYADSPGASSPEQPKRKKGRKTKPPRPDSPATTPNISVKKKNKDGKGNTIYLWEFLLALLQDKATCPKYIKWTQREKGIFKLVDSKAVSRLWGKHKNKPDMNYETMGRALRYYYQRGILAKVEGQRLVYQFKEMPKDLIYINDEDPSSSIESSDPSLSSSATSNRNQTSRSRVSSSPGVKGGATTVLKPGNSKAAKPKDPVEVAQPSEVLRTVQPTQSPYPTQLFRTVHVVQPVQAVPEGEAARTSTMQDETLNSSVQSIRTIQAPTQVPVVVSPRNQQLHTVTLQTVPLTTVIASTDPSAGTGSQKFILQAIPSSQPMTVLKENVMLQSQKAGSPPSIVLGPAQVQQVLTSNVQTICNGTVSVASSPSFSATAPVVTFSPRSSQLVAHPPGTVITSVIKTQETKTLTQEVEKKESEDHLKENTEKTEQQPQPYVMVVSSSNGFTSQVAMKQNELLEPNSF
ETV1, sequence (P50549 whole entry): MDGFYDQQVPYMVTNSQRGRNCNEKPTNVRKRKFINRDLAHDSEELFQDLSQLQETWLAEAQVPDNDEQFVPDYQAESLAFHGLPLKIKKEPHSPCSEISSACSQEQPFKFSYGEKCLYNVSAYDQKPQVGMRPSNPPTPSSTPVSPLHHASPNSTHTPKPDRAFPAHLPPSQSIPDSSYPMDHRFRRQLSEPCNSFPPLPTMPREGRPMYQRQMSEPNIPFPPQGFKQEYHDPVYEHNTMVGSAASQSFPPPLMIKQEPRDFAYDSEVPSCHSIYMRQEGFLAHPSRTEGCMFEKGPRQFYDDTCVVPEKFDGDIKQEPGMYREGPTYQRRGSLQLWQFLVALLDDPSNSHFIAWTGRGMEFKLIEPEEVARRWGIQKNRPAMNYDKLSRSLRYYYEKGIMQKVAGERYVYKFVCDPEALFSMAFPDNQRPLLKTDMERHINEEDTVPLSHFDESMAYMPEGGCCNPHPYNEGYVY
SPIB, sequence (Q01892 whole entry): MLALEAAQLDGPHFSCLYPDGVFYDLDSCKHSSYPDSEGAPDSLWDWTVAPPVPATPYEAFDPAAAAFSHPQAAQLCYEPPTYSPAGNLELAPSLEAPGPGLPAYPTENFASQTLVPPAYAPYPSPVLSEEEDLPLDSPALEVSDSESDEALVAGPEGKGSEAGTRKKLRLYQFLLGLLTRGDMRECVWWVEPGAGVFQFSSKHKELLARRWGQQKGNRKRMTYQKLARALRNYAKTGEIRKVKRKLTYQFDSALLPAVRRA
ETV6, sequence (P41212 whole entry): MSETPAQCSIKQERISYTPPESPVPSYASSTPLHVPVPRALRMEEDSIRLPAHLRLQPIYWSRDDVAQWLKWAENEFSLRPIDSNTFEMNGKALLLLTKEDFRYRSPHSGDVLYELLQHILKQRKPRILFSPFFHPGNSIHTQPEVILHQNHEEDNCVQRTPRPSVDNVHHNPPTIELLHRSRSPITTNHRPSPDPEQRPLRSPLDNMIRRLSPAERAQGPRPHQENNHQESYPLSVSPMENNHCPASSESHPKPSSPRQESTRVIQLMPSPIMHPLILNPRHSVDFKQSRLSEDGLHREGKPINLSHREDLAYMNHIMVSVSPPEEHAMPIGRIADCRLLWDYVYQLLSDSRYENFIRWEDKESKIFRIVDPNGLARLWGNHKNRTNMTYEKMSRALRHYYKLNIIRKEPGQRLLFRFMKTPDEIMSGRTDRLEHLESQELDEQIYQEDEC
ELF4, sequence (Q99607 whole entry): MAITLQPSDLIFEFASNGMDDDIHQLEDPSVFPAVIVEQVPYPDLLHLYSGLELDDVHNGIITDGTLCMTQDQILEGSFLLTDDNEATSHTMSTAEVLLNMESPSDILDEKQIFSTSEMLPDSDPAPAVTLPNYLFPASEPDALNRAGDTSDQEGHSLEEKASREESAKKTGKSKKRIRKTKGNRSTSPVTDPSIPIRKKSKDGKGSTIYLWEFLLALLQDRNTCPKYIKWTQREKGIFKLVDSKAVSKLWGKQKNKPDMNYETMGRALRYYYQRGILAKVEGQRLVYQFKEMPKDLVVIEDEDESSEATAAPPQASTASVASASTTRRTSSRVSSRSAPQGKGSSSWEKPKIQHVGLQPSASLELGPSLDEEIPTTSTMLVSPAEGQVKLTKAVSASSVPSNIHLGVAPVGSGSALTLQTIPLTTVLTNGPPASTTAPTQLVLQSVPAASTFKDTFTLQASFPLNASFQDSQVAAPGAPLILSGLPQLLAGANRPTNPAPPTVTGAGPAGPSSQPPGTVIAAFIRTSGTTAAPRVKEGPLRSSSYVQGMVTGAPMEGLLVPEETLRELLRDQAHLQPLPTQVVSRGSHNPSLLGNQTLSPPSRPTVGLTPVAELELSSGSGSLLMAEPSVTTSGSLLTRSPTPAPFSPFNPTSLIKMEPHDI

GTTCGC
binding signal [1]: 1.06 fold enrichment (6-mer frequency, TF over GST control) | binding signal [2]: 1.08 fold enrichment (6-mer frequency, TF over GST control) | binding signal [3]: 1.03 fold enrichment (6-mer frequency, TF over GST control) | binding signal [4]: 1.04 fold enrichment (6-mer frequency, TF over GST control) | binding signal [5]: 1.02 fold enrichment (6-mer frequency, TF over GST control) | binding signal [6]: 1.05 fold enrichment (6-mer frequency, TF over GST control) | binding signal [7]: 1.11 fold enrichment (6-mer frequency, TF over GST control) | binding signal [8]: 1.17 fold enrichment (6-mer frequency, TF over GST control) | binding signal [9]: 1.1 fold enrichment (6-mer frequency, TF over GST control) | binding signal [10]: 1.16 fold enrichment (6-mer frequency, TF over GST control) | binding signal [11]: 1.11 fold enrichment (6-mer frequency, TF over GST control) | binding signal [12]: 1.14 fold enrichment (6-mer frequency, TF over GST control) | binding signal [13]: 1.18 fold enrichment (6-mer frequency, TF over GST control) | binding signal [14]: 1.07 fold enrichment (6-mer frequency, TF over GST control) | binding signal [15]: 1 fold enrichment (6-mer frequency, TF over GST control) | binding signal [16]: 1.02 fold enrichment (6-mer frequency, TF over GST control) | binding signal [17]: 1.07 fold enrichment (6-mer frequency, TF over GST control)
